# Source: the supplement of paper PMC9794691
# Assays:
# [1] = tested on: H1975; experiment: area under confluence curve of compound monotherapy; compare to DMSO control AUC of the same experiment (AUC (confluence x time, arbitrary))
# Method in brief: (§1)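 EGFR-mutant adenocarcinoma lines (RPMI 1640, 10% FBS, 37 °C, 5% CO2) were seeded at 20,000–30,000 cells/well in 48-well plates and next day given test compound alone at one dose (highest with <50% parental inhibition, or 1 uM), refreshed after PBS washes every 3–4 days, then drug-free from DTP stage (10–21 days). IncuCyte confluence was tracked until EGFR-inhibitor-only wells regrew. Area under the confluence curve came from Prism (median of triplicates where run), beside same-experiment vehicle AUC.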
# [2] = tested on: HCC2279; experiment: as above
# Method in brief: as §1
# [3] = tested on: HCC2935; experiment: as above
# Method in brief: as §1
# [4] = tested on: HCC4006; experiment: as above
# Method in brief: as §1
# [5] = tested on: HCC827; experiment: as above
# Method in brief: as §1
# [6] = tested on: II-18; experiment: as above
# Method in brief: as §1
# [7] = tested on: H1975; experiment: area under confluence curve of osimertinib + compound combination regimen (DTP regrowth); compare to osimertinib-only DTP control AUC of the same experiment (AUC (confluence x time, arbitrary)); settings: test compound dose 1000 nM, DMSO control AUC in same experiment: 15857
# Method in brief: (§2)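 Two schedules were compared in EGFR-mutant NSCLC lines. In one, the EGFR inhibitor and a fixed-dose test compound were given together up to the persister stage (10–21 days), followed by drug-free medium. In the other, the inhibitor alone came first and the test compound second. Prism calculated the area under the IncuCyte confluence–time curve, taking the median of triplicates where these were available.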
# [8] = tested on: HCC2279; experiment: as above; settings: test compound dose 1000 nM, DMSO control AUC in same experiment: 14404
# Method in brief: as §2
# [9] = tested on: HCC2935; experiment: as above; settings: test compound dose 1000 nM, DMSO control AUC in same experiment: 19215
# Method in brief: as §2
# [10] = tested on: HCC4006; experiment: as above; settings: test compound dose 1000 nM, DMSO control AUC in same experiment: 18415
# Method in brief: as §2
# [11] = tested on: HCC827; experiment: as above; settings: test compound dose 1000 nM, DMSO control AUC in same experiment: 21320
# Method in brief: as §2
# [12] = tested on: II-18; experiment: as above; settings: test compound dose 1000 nM, DMSO control AUC in same experiment: 11834
# Method in brief: as §2
# [13] = 1000 nM, DMSO control AUC in same experiment: 20657
# [14] = dosing schedule: sequential, osimertinib-only DTP control AUC in same experiment: 22968
# [15] = dosing schedule: upfront, osimertinib-only DTP control AUC in same experiment: 27164
# [16] = dosing schedule: sequential, osimertinib-only DTP control AUC in same experiment: 26096
# [17] = dosing schedule: upfront, osimertinib-only DTP control AUC in same experiment: 33120
# [18] = dosing schedule: sequential, osimertinib-only DTP control AUC in same experiment: 22314
# [19] = dosing schedule: upfront, osimertinib-only DTP control AUC in same experiment: 29846
# [20] = dosing schedule: sequential, osimertinib-only DTP control AUC in same experiment: 12791
# [21] = dosing schedule: upfront, osimertinib-only DTP control AUC in same experiment: 17269
# [22] = dosing schedule: sequential, osimertinib-only DTP control AUC in same experiment: 15330
# [23] = dosing schedule: upfront, osimertinib-only DTP control AUC in same experiment: 20798
# [24] = dosing schedule: sequential, osimertinib-only DTP control AUC in same experiment: 8624
# [25] = dosing schedule: upfront, osimertinib-only DTP control AUC in same experiment: 10856
structure (smiles),measurement,setting,value
O=C(c1cc(Cc2n[nH]c(=O)c3ccccc23)ccc1F)N1CCN(C(=O)C2CC2)CC1 [Olaparib],area under confluence curve,"[1]; 1000 nM, DMSO control AUC in same experiment: 15857",12200
same,area under confluence curve,"[2]; 1000 nM, DMSO control AUC in same experiment: 14404",14700
same,area under confluence curve,"[3]; 1000 nM, DMSO control AUC in same experiment: 19215",20800
same,area under confluence curve,"[4]; 1000 nM, DMSO control AUC in same experiment: 18415",19900
same,area under confluence curve,"[5]; 1000 nM, DMSO control AUC in same experiment: 21320",20700
same,area under confluence curve,"[6]; 1000 nM, DMSO control AUC in same experiment: 11834",10800
Cc1cc(N2C[C@@H](C)N[C@@H](C)C2)ncc1-c1ccc(-c2nc3c(ccn3C)c(=O)[nH]2)cc1,area under confluence curve,[1]; [13],19600
same,area under confluence curve,"[2]; 1000 nM, DMSO control AUC in same experiment: 40085",40800
same,area under confluence curve,"[3]; 1000 nM, DMSO control AUC in same experiment: 15413",14600
same,area under confluence curve,"[4]; 1000 nM, DMSO control AUC in same experiment: 10921",10500
same,area under confluence curve,"[5]; 1000 nM, DMSO control AUC in same experiment: 48895",48800
same,area under confluence curve,"[6]; 1000 nM, DMSO control AUC in same experiment: 7080",6490
O=C(c1cc(Cc2n[nH]c(=O)c3ccccc23)ccc1F)N1CCN(C(=O)C2CC2)CC1 [Olaparib] + C=CC(=O)Nc1cc(Nc2nccc(-c3cn(C)c4ccccc34)n2)c(OC)cc1N(C)CCN(C)C [osimertinib],area under confluence curve,[7]; [14],19500
same,area under confluence curve,[7]; [15],21000
same,area under confluence curve,[8]; [16],23100
same,area under confluence curve,[8]; [17],29800
same,area under confluence curve,[9]; [18],20700
same,area under confluence curve,[9]; [19],26000
same,area under confluence curve,[10]; [20],11700
same,area under confluence curve,[10]; [21],18000
same,area under confluence curve,[11]; [22],12400
same,area under confluence curve,[11]; [23],23700
same,area under confluence curve,[12]; [24],9480
same,area under confluence curve,[12]; [25],9420
NC1(C(=O)N[C@@H](CCO)c2ccc(Cl)cc2)CCN(c2nc[nH]c3nccc2-3)CC1 [Capivasertib],area under confluence curve,"[1]; 300 nM, DMSO control AUC in same experiment: 26010",22500
same,area under confluence curve,"[2]; 300 nM, DMSO control AUC in same experiment: 29252",28500
same,area under confluence curve,"[3]; 300 nM, DMSO control AUC in same experiment: 11459",6510
same,area under confluence curve,"[4]; 300 nM, DMSO control AUC in same experiment: 16794",16700
same,area under confluence curve,"[5]; 300 nM, DMSO control AUC in same experiment: 27404",28500
same,area under confluence curve,"[6]; 300 nM, DMSO control AUC in same experiment: 13556",11600
C[C@@H](Nc1cc(F)cc(F)c1)c1cc(C(=O)N(C)C)cc2c(=O)cc(N3CCOCC3)oc12,area under confluence curve,[1]; [13],18600
same,area under confluence curve,"[2]; 1000 nM, DMSO control AUC in same experiment: 29252",24500
same,area under confluence curve,"[3]; 1000 nM, DMSO control AUC in same experiment: 13875",10800
same,area under confluence curve,"[4]; 1000 nM, DMSO control AUC in same experiment: 16638",13600
same,area under confluence curve,"[5]; 1000 nM, DMSO control AUC in same experiment: 27404",24900
same,area under confluence curve,"[6]; 1000 nM, DMSO control AUC in same experiment: 18482",11000
COc1nn(C)cc1Nc1nccc(-c2c[nH]c3c(NC(=O)[C@@H](C)N4CCN(C)CC4)cccc23)n1 + C=CC(=O)Nc1cc(Nc2nccc(-c3cn(C)c4ccccc34)n2)c(OC)cc1N(C)CCN(C)C [osimertinib],area under confluence curve,[7]; [14],19800
same,area under confluence curve,[7]; [15],18200
same,area under confluence curve,[8]; [16],23400
same,area under confluence curve,[8]; [17],31200
same,area under confluence curve,[9]; [18],20700
same,area under confluence curve,[9]; [19],31500
same,area under confluence curve,[10]; [20],12900
same,area under confluence curve,[10]; [21],18700
same,area under confluence curve,[11]; [22],10400
same,area under confluence curve,[11]; [23],15000
same,area under confluence curve,[12]; [24],1310
same,area under confluence curve,[12]; [25],1640
